# Experiments:
# Details in all cases: concentration: 1 μM, replicates: in singlicate; n = 1
# [1] = tested on: PIKFYVE
# [2] = tested on: PIM1
# [3] = tested on: PIM2
# [4] = tested on: PIM3
# [5] = tested on: PIP5K1A
# [6] = tested on: PIP5K1C
# [7] = tested on: PIP5K2B
# [8] = tested on: T1, PIP5K2C
# T1 construct: gene PIP4K2C
# [9] = tested on: T2, PKAC-alpha
# T2 construct: gene PRKACA
# [10] = tested on: T3, PKAC-beta
# T3 construct: gene PRKACB
# [11] = tested on: PKMYT1
# [12] = tested on: PKN1
# [13] = tested on: PKN2
# [14] = tested on: PLK1
# [15] = tested on: PLK2
# [16] = tested on: PLK3
# [17] = tested on: PLK4
# [18] = tested on: PRKCD
# [19] = tested on: PRKCE
# [20] = tested on: PRKCH
# 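Also: KINOMEscan kinase panel screen.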
smiles,measurement,setting,value
NCC(NC(=O)c1cc(-c2cn[nH]c2)c(-c2ccnc3[nH]ccc23)s1)c1ccccc1.O=C(O)C(F)(F)F.O=C(O)C(F)(F)F (stereo not shown) [GSK1325775],%Inh,[1],0%
same,%Inh,[2],39%
same,%Inh,[3],16%
same,%Inh,[4],41%
same,%Inh,[5],50%
same,%Inh,[6],80%
same,%Inh,[7],71%
same,%Inh,[8],49%
same,%Inh,[9],98.7%
same,%Inh,[10],98%
same,%Inh,[11],0%
same,%Inh,[12],52%
same,%Inh,[13],66%
same,%Inh,[14],14%
same,%Inh,[15],5%
same,%Inh,[16],14%
same,%Inh,[17],29%
same,%Inh,[18],99.8%
same,%Inh,[19],98.7%
same,%Inh,[20],95.1%
O=c1cc(N2CCOCC2)nc2n(Cc3cccc4ccccc34)ccn12 [GSK2333389],%Inh,[1],0%
same,%Inh,[2],0%
same,%Inh,[3],0%
same,%Inh,[4],0%
same,%Inh,[5],0%
same,%Inh,[6],0%
same,%Inh,[7],40%
same,%Inh,[8],0%
same,%Inh,[9],0%
same,%Inh,[10],8%
same,%Inh,[11],4%
same,%Inh,[12],15%
same,%Inh,[13],0%
same,%Inh,[14],0%
same,%Inh,[15],0%
same,%Inh,[16],0%
same,%Inh,[17],0%
same,%Inh,[18],0%
same,%Inh,[19],0%
same,%Inh,[20],0%
COc1cc2c(cc1OC[C@@H](O)CO)ncc1c3ccc(C#N)cc3[nH]c21,%Inh,[1],56%
same,%Inh,[2],0%
same,%Inh,[3],81%
same,%Inh,[4],35%
same,%Inh,[5],38%
same,%Inh,[6],47%
same,%Inh,[7],42%
same,%Inh,[8],76%
same,%Inh,[9],0%
same,%Inh,[10],0%
same,%Inh,[11],0%
same,%Inh,[12],0%
same,%Inh,[13],33%
same,%Inh,[14],0%
same,%Inh,[15],0%
same,%Inh,[16],0%
same,%Inh,[17],9%
same,%Inh,[18],5%
same,%Inh,[19],62%
same,%Inh,[20],0%
COc1cc(Nc2nccc(N3CCC(NC(=O)c4cccc(NC(C)=O)c4)C3)n2)cc(OC)c1OC (stereo not shown) [GSK1379754],%Inh,[1],0%
same,%Inh,[2],0%
same,%Inh,[3],0%
same,%Inh,[4],0%
same,%Inh,[5],0%
same,%Inh,[6],45%
same,%Inh,[7],18%
same,%Inh,[8],92.4%
same,%Inh,[9],3%
same,%Inh,[10],11%
same,%Inh,[11],0%
same,%Inh,[12],0%
same,%Inh,[13],0%
same,%Inh,[14],0%
same,%Inh,[15],0%
same,%Inh,[16],3%
same,%Inh,[17],75%
same,%Inh,[18],8%
same,%Inh,[19],0%
same,%Inh,[20],2%
[2H]C([2H])(c1cccc(C(F)(F)F)c1C)n1ccn2c(=O)nc(N3CCOCC3)cc12 [GSK2336394],%Inh,[1],0%
same,%Inh,[2],0%
same,%Inh,[3],0%
same,%Inh,[4],0%
same,%Inh,[5],0%
same,%Inh,[6],31%
same,%Inh,[7],4%
same,%Inh,[8],0%
same,%Inh,[9],0%
same,%Inh,[10],12%
same,%Inh,[11],0%
same,%Inh,[12],39%
same,%Inh,[13],0%
same,%Inh,[14],0%
same,%Inh,[15],0%
same,%Inh,[16],0%
same,%Inh,[17],0%
same,%Inh,[18],6%
same,%Inh,[19],2%
same,%Inh,[20],0%

# Source: paper PMC5540273 (PLoS ONE, 2017)
